From publication PMC11006913
Positions count from the first letter of the chain named.

Assays:
Test in all cases: PBM; 200 nM protein, PBS
Conditions in all cases: dsDNA, one strand shown
SIX6 [1] = biological target: T1, SIX6 (Homo sapiens, UniProt O95475 114-200, L167I)
T1 sequence: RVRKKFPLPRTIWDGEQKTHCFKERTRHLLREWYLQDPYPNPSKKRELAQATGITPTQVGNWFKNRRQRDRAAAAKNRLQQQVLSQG

SIX6 [2] = biological target: T2, SIX6 (Homo sapiens, UniProt O95475 114-200, L143V)
T2 sequence: T1 sequence with L30V, I54L

SIX6 [3] = biological target: T3, SIX6 (Homo sapiens, UniProt O95475 114-200, H141N)
T3 sequence: T1 sequence with H28N, I54L

SIX6 [4] = biological target: T4, SIX6 (Homo sapiens, UniProt O95475 114-200, T165P)
T4 sequence: T1 sequence with T52P, I54L

SIX6 [5] = biological target: T5, SIX6 (Homo sapiens, UniProt O95475 114-200, L167M)
T5 sequence: T1 sequence with I54M

SIX6 [6] = biological target: T6, SIX6 (Homo sapiens, UniProt O95475 114-200, L143M)
T6 sequence: T1 sequence with L30M, I54L

SIX6 [7] = biological target: T7, SIX6 (Homo sapiens, UniProt O95475 114-200, L143I)
T7 sequence: T1 sequence with L30I, I54L

SIX6 [8] = biological target: T8, SIX6 (Homo sapiens, UniProt O95475 114-200, T165G)
T8 sequence: T1 sequence with T52G, I54L

SIX6 [9] = biological target: T9, SIX6 (Homo sapiens, UniProt O95475 114-200, T139Q)
T9 sequence: T1 sequence with T26Q, I54L

SIX6 [10] = biological target: T10, SIX6 (Homo sapiens, UniProt O95475 114-200, T165A)
T10 sequence: T1 sequence with T52A, I54L

SIX6 [11] = biological target: T11, SIX6 (Homo sapiens, UniProt O95475 114-200, L167V)
T11 sequence: T1 sequence with I54V

SIX6 [12] = biological target: T12, SIX6 (Homo sapiens, UniProt O95475 114-200)
T12 sequence: T1 sequence with I54L

SIX6 [13] = biological target: T13, SIX6 (Homo sapiens, UniProt O95475 114-200, T165I)
T13 sequence: T1 sequence with T52I, I54L

Sequence | binding signal (SIX6 [1]) | binding signal (SIX6 [2]) | binding signal (SIX6 [3]) | binding signal (SIX6 [4]) | binding signal (SIX6 [5]) | binding signal (SIX6 [6]) | binding signal (SIX6 [7]) | binding signal (SIX6 [8]) | binding signal (SIX6 [9]) | binding signal (SIX6 [10]) | binding signal (SIX6 [11]) | binding signal (SIX6 [12]) | binding signal (SIX6 [13])
ATATCATC | 11.3 upbm affinity estimate (log intensity, higher = more binding, comparable within an allelic series) | 10.5 upbm affinity estimate (log intensity, higher = more binding, comparable within an allelic series) | 11.2 upbm affinity estimate (log intensity, higher = more binding, comparable within an allelic series) | 10 upbm affinity estimate (log intensity, higher = more binding, comparable within an allelic series) | 10.8 upbm affinity estimate (log intensity, higher = more binding, comparable within an allelic series) | 11.1 upbm affinity estimate (log intensity, higher = more binding, comparable within an allelic series) | 10.5 upbm affinity estimate (log intensity, higher = more binding, comparable within an allelic series) | 11.3 upbm affinity estimate (log intensity, higher = more binding, comparable within an allelic series) | 11.3 upbm affinity estimate (log intensity, higher = more binding, comparable within an allelic series) | 11.2 upbm affinity estimate (log intensity, higher = more binding, comparable within an allelic series) | 11 upbm affinity estimate (log intensity, higher = more binding, comparable within an allelic series) | 11.1 upbm affinity estimate (log intensity, higher = more binding, comparable within an allelic series) | 11.1 upbm affinity estimate (log intensity, higher = more binding, comparable within an allelic series)
ATACGATA | 11.1 upbm affinity estimate (log intensity, higher = more binding, comparable within an allelic series) | 10.4 upbm affinity estimate (log intensity, higher = more binding, comparable within an allelic series) | 11 upbm affinity estimate (log intensity, higher = more binding, comparable within an allelic series) | 9.94 upbm affinity estimate (log intensity, higher = more binding, comparable within an allelic series) | 10.6 upbm affinity estimate (log intensity, higher = more binding, comparable within an allelic series) | 10.9 upbm affinity estimate (log intensity, higher = more binding, comparable within an allelic series) | 10.4 upbm affinity estimate (log intensity, higher = more binding, comparable within an allelic series) | 11.2 upbm affinity estimate (log intensity, higher = more binding, comparable within an allelic series) | 11.2 upbm affinity estimate (log intensity, higher = more binding, comparable within an allelic series) | 11 upbm affinity estimate (log intensity, higher = more binding, comparable within an allelic series) | 10.9 upbm affinity estimate (log intensity, higher = more binding, comparable within an allelic series) | 10.9 upbm affinity estimate (log intensity, higher = more binding, comparable within an allelic series) | 10.8 upbm affinity estimate (log intensity, higher = more binding, comparable within an allelic series)
GTATCAAC | 11.2 upbm affinity estimate (log intensity, higher = more binding, comparable within an allelic series) | 10.3 upbm affinity estimate (log intensity, higher = more binding, comparable within an allelic series) | 11.3 upbm affinity estimate (log intensity, higher = more binding, comparable within an allelic series) | 9.76 upbm affinity estimate (log intensity, higher = more binding, comparable within an allelic series) | 10.6 upbm affinity estimate (log intensity, higher = more binding, comparable within an allelic series) | 11 upbm affinity estimate (log intensity, higher = more binding, comparable within an allelic series) | 10.4 upbm affinity estimate (log intensity, higher = more binding, comparable within an allelic series) | 11.4 upbm affinity estimate (log intensity, higher = more binding, comparable within an allelic series) | 11.3 upbm affinity estimate (log intensity, higher = more binding, comparable within an allelic series) | 11.3 upbm affinity estimate (log intensity, higher = more binding, comparable within an allelic series) | 11 upbm affinity estimate (log intensity, higher = more binding, comparable within an allelic series) | 11.1 upbm affinity estimate (log intensity, higher = more binding, comparable within an allelic series) | 11.1 upbm affinity estimate (log intensity, higher = more binding, comparable within an allelic series)
CGTGATAC | 11.2 upbm affinity estimate (log intensity, higher = more binding, comparable within an allelic series) | 10.3 upbm affinity estimate (log intensity, higher = more binding, comparable within an allelic series) | 11.3 upbm affinity estimate (log intensity, higher = more binding, comparable within an allelic series) | 9.72 upbm affinity estimate (log intensity, higher = more binding, comparable within an allelic series) | 10.6 upbm affinity estimate (log intensity, higher = more binding, comparable within an allelic series) | 11.1 upbm affinity estimate (log intensity, higher = more binding, comparable within an allelic series) | 10.4 upbm affinity estimate (log intensity, higher = more binding, comparable within an allelic series) | 11.3 upbm affinity estimate (log intensity, higher = more binding, comparable within an allelic series) | 11.3 upbm affinity estimate (log intensity, higher = more binding, comparable within an allelic series) | 11.2 upbm affinity estimate (log intensity, higher = more binding, comparable within an allelic series) | 10.9 upbm affinity estimate (log intensity, higher = more binding, comparable within an allelic series) | 11 upbm affinity estimate (log intensity, higher = more binding, comparable within an allelic series) | 11 upbm affinity estimate (log intensity, higher = more binding, comparable within an allelic series)
AGTGATAC | 11.6 upbm affinity estimate (log intensity, higher = more binding, comparable within an allelic series) | 10.5 upbm affinity estimate (log intensity, higher = more binding, comparable within an allelic series) | 11.5 upbm affinity estimate (log intensity, higher = more binding, comparable within an allelic series) | 9.81 upbm affinity estimate (log intensity, higher = more binding, comparable within an allelic series) | 10.9 upbm affinity estimate (log intensity, higher = more binding, comparable within an allelic series) | 11.2 upbm affinity estimate (log intensity, higher = more binding, comparable within an allelic series) | 10.5 upbm affinity estimate (log intensity, higher = more binding, comparable within an allelic series) | 11.6 upbm affinity estimate (log intensity, higher = more binding, comparable within an allelic series) | 11.5 upbm affinity estimate (log intensity, higher = more binding, comparable within an allelic series) | 11.5 upbm affinity estimate (log intensity, higher = more binding, comparable within an allelic series) | 11.4 upbm affinity estimate (log intensity, higher = more binding, comparable within an allelic series) | 11.2 upbm affinity estimate (log intensity, higher = more binding, comparable within an allelic series) | 11.4 upbm affinity estimate (log intensity, higher = more binding, comparable within an allelic series)
CCGCCAGC | 9.01 upbm affinity estimate (log intensity, higher = more binding, comparable within an allelic series) | 9.02 upbm affinity estimate (log intensity, higher = more binding, comparable within an allelic series) | 9.07 upbm affinity estimate (log intensity, higher = more binding, comparable within an allelic series) | 9.02 upbm affinity estimate (log intensity, higher = more binding, comparable within an allelic series) | 9.06 upbm affinity estimate (log intensity, higher = more binding, comparable within an allelic series) | 9.02 upbm affinity estimate (log intensity, higher = more binding, comparable within an allelic series) | 9.03 upbm affinity estimate (log intensity, higher = more binding, comparable within an allelic series) | 9.05 upbm affinity estimate (log intensity, higher = more binding, comparable within an allelic series) | 9.1 upbm affinity estimate (log intensity, higher = more binding, comparable within an allelic series) | 9.05 upbm affinity estimate (log intensity, higher = more binding, comparable within an allelic series) | 9.06 upbm affinity estimate (log intensity, higher = more binding, comparable within an allelic series) | 9.05 upbm affinity estimate (log intensity, higher = more binding, comparable within an allelic series) | 9.03 upbm affinity estimate (log intensity, higher = more binding, comparable within an allelic series)
